This passage reports inhibition results from PubChem BioAssay AID1626 (SRMLSC, 2009).

The structures appear in SMILES notation. The campaign covered roughly 220,000 compounds. About 2,000 (0.91%) were called active. About 2% were inconclusive and are not listed. These entries were drawn from the full list. Potency and affinity values are given separately. Values without a mark were called inactive. Cut-off read from the data, not from the text of the source: inconclusive = inhibition above about 80% without an active follow-up result; inactive = below that; test concentration not stated here.

The nature of this assay: M. tuberculosis H37Rv growth inhibitors, H37Rv strain (AID 1626).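 Note: bacteria incubated seven days before Alamar blue readout; 0% = bacteria only wells and 100% = bacteria with antibiotic wells.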 To be noted: hits give high values, concentration not given here.
For the molecule `CCOc1ccc(-c2nn(-c3ccccc3)cc2/C=C2\SC(=S)N(Cc3ccco3)C2=O)cc1`, the inhibition (commonly the drop in the measured response relative to a control, in per cent) was -2.18%.
In the case of `COc1ccccc1C1=NC(c2ccc(C)cc2)N=C1C` (configuration not stated), the inhibition was 7.88%.
In the case of `COc1ccc(N2C(=O)C3NN=C(C(=O)OCc4ccccc4)C3C2=O)cc1` (configuration not stated), the inhibition is 1.18%.
Under `Cc1cccc(NC(=S)N(CCN(C)C)Cc2cc3cccc(C)c3[nH]c2=O)c1` stands 12.2%; under `CSC1=NC(C)(C)C=C(/C=C/c2ccc(Cl)cc2)N1`, -4.38%.
Turning to `Cc1c(C(=O)N2CCN(C)CC2)oc2ccc(S(=O)(=O)N3CCOCC3)cc12`, the inhibition was -4.68%.
The figure for `Cc1cc(C(=O)NC(C)c2ccncc2)no1` (configuration not stated) is -9.57%; for `CCn1c2c(c(C)cc1=O)C(=O)CC(C)(C)C2` it is -1.17%.
In the case of `CC(=O)c1ccc(N2Cc3ccccc3C3(CCOCC3)C2=N)cc1`, the inhibition was -1.43%.
Under `COc1ccccc1CC(=O)NC1CCCc2ccccc21` (configuration not stated) stands 1.93%; under `Cc1cc(Nc2ccc3c(c2)OCCO3)n2nc(C)nc2n1`, 1.27%.
Turning to `CCOC(=O)C1=Nc2ccccc2/C1=C\c1c(O)n(C)c(=O)n(C)c1=O`, the inhibition was -4.93%.
For the molecule `CCOC(=O)C(=O)Nc1ccccc1C(=O)OCC`, the inhibition is -3.74%.
For the molecule `CC(=O)Nc1cc(C(F)(F)F)ccc1OCC1CCCO1` (configuration not stated), the inhibition was 4.74%.
As to `COc1cccc(-c2cc(C(F)(F)F)n3nc(C(=O)N4CCCCC4c4cccnc4)cc3n2)c1` (configuration not stated), the inhibition is -1.53%.
`Cc1ccc(-c2cc(C(F)(F)F)n3ncc(C(=O)N4CCCCC4c4cccnc4)c3n2)cc1` (configuration not stated): the inhibition is 9.06%.
In the case of `CCN1CCN(C(=S)Nc2ccsc2C(=O)OC)CC1`, the inhibition is 2.48%.
With `COc1ccc(CCNC(=O)COC(=O)COc2ccc(C#N)cc2)cc1`, the inhibition is 3.53%.
Turning to `O=C(Nc1nnc(CCc2ccccc2)s1)c1cccs1`, the inhibition was -0.19%.
Under `O=C(Nc1nnc(Cc2ccccc2)s1)c1cccs1` stands -2.7%; under `Cc1ccc(Cc2cnc(NC(=O)c3ccco3)s2)cc1`, -0.28%.
As to `O=C(Nc1nnc(Cc2ccc(Cl)cc2)s1)c1cccs1`, the inhibition was -8%.
On to `CCOC(=O)c1oc2cccc(O)c2c1CN1CCOCC1`, for which the inhibition is 1.91%.
In the case of `CC(=N/O)/C(=N\O)c1ccc(C)o1`, the inhibition was 5.71%.
With `O=C1CC(N2CCN(Cc3ccc4c(c3)OCO4)CC2)C(=O)N1c1cccc2ccccc12` (configuration not stated), the inhibition is -7.76%.
For `CCOC(=O)c1c(NC(=O)COC(=O)c2cc(OC)c(OC)cc2[N+](=O)[O-])sc(C)c1C`, the inhibition was 0.78%.
The figure for `O=C(Nc1ccc(Cl)cc1)N1CCCC1` is 1.26%.
Under `O=C(Nc1cccc(Cl)c1)N1CCCC1` stands -2.82%; under `N#Cc1c(-c2ccc(Cl)cc2Cl)nc2n(c1=O)CCS2`, -1.19%; under `O=C(Cn1cnc2c(nnn2-c2ccccc2)c1=O)N1CCOCC1`, 3.36%.
With `CCOc1ccc(-n2c(C)nc3c(cnn3-c3ccc(Cl)cc3)c2=O)cc1`, the inhibition was -1.94%.
As to `Cc1ccccc1OCC(=O)Nc1ccc(N2CCN(S(C)(=O)=O)CC2)cc1`, the inhibition is -6.69%.
For `Cc1ccc(OCC(=O)Nc2ccc(N3CCN(C(=O)c4ccc(C)cc4)CC3)cc2)cc1`, the inhibition is -3.04%.
As to `CCOC(=O)N1CCN(c2cc(C)nc3nc(C)nn23)CC1`, the inhibition was -2.69%.
As to `CCSCc1nnc(SCC(=O)Nc2ccc(OC)cc2)n1C`, the inhibition is 7.37%.
The figure for `CCSCc1nnc(SCC(=O)Nc2cccc(C(C)=O)c2)n1C` is -4.22%; for `CSc1cccc(NC(=O)CSc2ccc(C)cc2)c1` it is 52.9%.
For `COc1cccc(NC(=O)CSc2nnc(C)s2)c1`, the inhibition was -3.98%.
On to `Nn1c(CN2CCCCC2)nc2ccccc2c1=O`, for which the inhibition is 4.4%.
Consider `Cc1csc(NC(=O)CS(=O)(=O)c2ccccc2)n1`, for which the inhibition was -3.27%.
`O=C(OCC(=O)N1CCCCCC1)c1ccc([N+](=O)[O-])cc1Cl`: the inhibition is 20.3%.
For `OC(COc1ccc(OCc2ccccc2)cc1)CN1CCCCC1` (configuration not stated), the inhibition was 3.57%.
With `Cc1ccccc1OCc1nnc(SCC(=O)NCc2ccco2)n1C`, the inhibition is -6.74%.
`Cc1ccc(S(=O)(=O)NC(CC(C)C)C(=O)Nc2nccs2)cc1` (configuration not stated): the inhibition is -11.9%.
For the molecule `COc1ccccc1NCC(O)Cn1c2ccccc2c2ccccc21` (configuration not stated), the inhibition is 2.53%.
Take `COc1ccc(CCNCC(O)Cn2ccc3ccccc32)cc1OC` (configuration not stated): the inhibition was -9.67%.
Consider `CC(C)N(Cc1cc2ccccc2[nH]c1=O)C(=O)c1cccnc1`, for which the inhibition is -8.2%.
Take `COc1ccc(S(=O)(=O)N2C(=O)/C(=C3\SC(N)=NC3=O)c3ccccc32)cc1`: the inhibition was -3.28%.
For the molecule `COc1ccc2nc(/N=C/c3c(C)[nH]n(-c4ccc(C)cc4C)c3=O)sc2c1`, the inhibition is 6.1%.
In the case of `CCCCOc1ccc(-c2nc(/C=N/c3nccs3)c(O)o2)cc1`, the inhibition is 25.4%.
The figure for `COc1ccc2nc(/N=C/c3c(C)[nH]n(-c4ccc(C)cc4)c3=O)sc2c1` is 33%.
For `Oc1oc(-c2ccccc2)nc1/C=N/c1nccs1`, the inhibition was -8.45%.
On to `Cc1ccccc1CN1CCN(c2ccc(Cl)cc2)CC1`, for which the inhibition is 6.57%.
Consider `N/C(=N\OS(=O)(=O)c1ccc(Cl)cc1)c1cccnc1`, for which the inhibition is -1.48%.
`Cc1nn2c(N)c(C#N)cnc2c1-c1ccccc1`: the inhibition is -6.08%.
With `COCc1nn2c(N)c(C#N)cnc2c1-c1ccccc1`, the inhibition is 4.73%.
In the case of `O=C(NCCc1c[nH]c2ccccc12)c1cnccn1`, the inhibition is 2.35%.
As to `O=[N+]([O-])c1ccc(C(O)C(CO)NC(=S)Nc2ccccc2)cc1` (configuration not stated), the inhibition was -0.74%.
As to `Cc1ccc(NC(=S)NC(CO)C(O)c2ccc([N+](=O)[O-])cc2)cc1` (configuration not stated), the inhibition is -9.71%.
Consider `Cn1c(-c2ccccc2)c(C(=O)CC#N)c2ccccc21`, for which the inhibition was 7.31%.
Consider `CCn1c(-c2ccccc2)c(C(=O)CCl)c2ccccc21`, for which the inhibition is 76.1%.
With `Cn1cc(C(N)=O)c2ccccc21`, the inhibition was -2.82%.
As to `Cn1cc(C(=O)Cc2ccccc2)c2ccccc21`, the inhibition is 0.26%.
Regarding `Cc1ccc(-c2ccc(NC(=O)C3C4C=CC(C4)C3C(=O)O)cc2)o1` (configuration not stated), the inhibition was 66.8%.
As to `COCCCN(CCC#N)C(=O)c1c(-c2c(Cl)cccc2Cl)noc1C`, the inhibition was -10.4%.
Regarding `Cc1cc([N+](=O)[O-])ccc1NC(=O)c1cccc(NC(=O)C(C)C)c1`, the inhibition is 10.8%.
The figure for `COc1cc(NC(=O)c2ccc([N+](=O)[O-])cc2)ccc1NC(=O)C(C)C` is 2.5%.
Regarding `COc1ccc(NC(=O)CCSc2nnc(C)s2)cc1`, the inhibition is -0.89%.
On to `CC(=O)Nc1ccc(S(=O)(=O)N2CCCC(C(=O)O)C2)cc1` (configuration not stated), for which the inhibition is 0.58%.
Under `FC(F)(F)c1cccc(Oc2nc(-c3ccccc3)nnc2C(F)(F)F)c1` stands 8.03%.
Take `FC(F)(F)c1nnc(-c2ccccc2)nc1Sc1ccc(Cl)cc1`: the inhibition was 36.4%.
The figure for `Fc1ccc(Oc2nc(-c3ccccc3)nnc2C(F)(F)F)cc1` is -3.97%; for `CNc1nc(-c2ccccc2)nnc1C(F)(F)F` it is -2.77%.
Turning to `Cc1ccc(Sc2nc(-c3ccccc3)nnc2C(F)(F)F)cc1`, the inhibition is 13.4%.
For the molecule `FC(F)(F)c1nnc(-c2ccccc2)nc1N1CCCC1`, the inhibition was -1.21%.
The figure for `COC(=O)CC/C(O)=C1/C(=N)CC(C)(C)CC1=O` is -9.88%; for `CC1CCN(CCCNC(=O)COc2cc(=O)n(C)c3ccccc23)CC1` it is -0.28%.
Consider `O=C(CCn1c(=O)c2sccc2n(CC(=O)OCc2ccccc2)c1=O)NCc1ccccc1`, for which the inhibition is -4.57%.
For the molecule `CCC(=O)N(C1=C(NC)C(=O)c2ccccc2C1=O)C(C)C`, the inhibition is 2.12%.
`CCC(=O)N(C1=C(NC(C)C)C(=O)c2ccccc2C1=O)C(C)C`: the inhibition is 3.87%.
Turning to `CC(=O)N(C1=C(N2CCOCC2)C(=O)c2ccccc2C1=O)c1ccc(C(=O)O)cc1`, the inhibition is -1.19%.
Turning to `CC(=O)N(Cc1ccc(F)cc1)C1=C(NCCc2ccccc2)C(=O)c2ccccc2C1=O`, the inhibition is 16.5%.
The figure for `CCNC(=O)/C=C1\NC(C)(C)Cc2c1ccc1ccccc21` is -3.91%; for `O=C1OCCC1Sc1nc2ccccc2s1` (configuration not stated) it is 6.97%; for `O=C(CN1CCN(Cc2ccccc2Cl)C1=O)NCc1ccccn1` it is 1.55%.
Turning to `O=C(NCC1CCCO1)C(c1ccc(F)cc1)N(Cc1ccc(F)cc1)C(=O)Cn1nnc(-c2cccs2)n1` (configuration not stated), the inhibition was -8.2%.
Take `O=C(NCCc1nc2ccccc2[nH]1)/C(=C/c1ccc2c(c1)OCO2)NC(=O)c1ccccc1`: the inhibition is 1.83%.
`O=C(NCCc1nc2ccccc2[nH]1)/C(=C/c1ccc2c(c1)OCO2)NC(=O)c1ccccc1Cl`: the inhibition is 2.62%.
Turning to `Cc1n[nH]c(C)c1Cc1c(F)cccc1Cl`, the inhibition is -0.71%.
`Nc1nc(N)nc(-c2ccccn2)n1`: the inhibition was -3.41%.
On to `CC(NCc1ccc(Cl)cc1Cl)C(O)c1ccccc1` (configuration not stated), for which the inhibition was 5.99%.
The figure for `CC1CCCN(S(=O)(=O)c2ccc3c(c2)CCN3C(=O)C2CCC2)C1` (configuration not stated) is 5.83%; for `ONC(=Nc1ccc(Cl)cc1)c1ccc(Cl)cc1` it is -13.7%; for `Cc1ccc(C(c2c(C)nn(-c3ccccc3)c2N)c2c(C)nn(-c3ccccc3)c2N)cc1` it is 6.99%.
With `Cc1nn(-c2ccccc2)c(N)c1C(c1ccccc1)c1c(C)nn(-c2ccccc2)c1N`, the inhibition is 9.35%.
As for `C#CCNC(=O)C1CCN(c2cc(C)nc(-c3ccccc3)n2)CC1`, the inhibition was -0.44%.
The figure for `CCOC(=O)c1cc([N+](=O)[O-])sc1NC(=O)c1ccc(S(=O)(=O)N2CC3(C)CC2CC(C)(C)C3)cc1` (configuration not stated) is -0.55%.
